According to PubChem BioAssay AID449762 (Southern Research Specialized Biocontainment Screening …, 2010):
In all, about 330,000 compounds went through this assay and about 1,900 (0.58%) were called active. About 4% were inconclusive and are not listed. Cut-off read from the data, not from the text of the source: inconclusive = inhibition above about 70% without an active follow-up result; inactive = below that. A selection follows. Results with a measured potency or affinity are listed apart.

Assay: M. tuberculosis growth inhibition, HTS (AID 449762);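 note: bacterial growth assessed after seven days of incubation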
Conditions: M. tuberculosis H37Rv growth inhibition, 7H9 media; at 25 µM; active compounds read high

Q: For `O=[N+]([O-])c1cc(-c2nnc(N3CCOCC3)c3ccccc23)ccc1N1CCOCC1`, which inhibition is on record?
A: 0.47% (inactive)

Q: Which inhibition does the source give for `Cc1ccc(NC(=O)CCc2c[nH]c3ccccc23)nc1` here?
A: 1.19% (inactive)

Q: For `Cc1ccnc(NC(=O)CCCc2c[nH]c3ccccc23)c1`, which inhibition is on record?
A: -0.54% (inactive)

Q: With `O=C(CN(C(=O)CSc1nc2ccccc2o1)c1ccccc1)NC1CCCCC1` as the molecule, how does the inhibition read?
A: -0.41% (inactive)

Q: With `CNc1c(C(=O)O)ccc2c1C(=O)c1ccccc1C2=O` as the molecule, how does the inhibition read?
A: 9.33% (inactive)

Q: For `COc1ccc2c(c1O)C(=O)c1ccccc1C2=O`, which inhibition is on record?
A: -7.89% (inactive)

Q: For `CCc1nc(SCC(=O)Nc2ccnc3ccccc23)n[nH]1`, which inhibition is on record?
A: -7.48% (inactive)

Q: Which inhibition does the source give for `Cc1c(C)c2ccc(Oc3ccc([N+](=O)[O-])cc3C(F)(F)F)c(C)c2oc1=O` here?
A: 7.78% (inactive)

Q: Which inhibition does the source give for `Cc1cc(=O)oc2cc(Oc3ccc([N+](=O)[O-])cc3[N+](=O)[O-])ccc12` here?
A: 50.5% (inactive)

Q: For `CN(c1ccccc1)S(=O)(=O)c1ccc(C(=O)OCC(=O)NC(N)=O)cc1`, which inhibition is on record?
A: 1% (inactive)

Q: For `COc1ccc(-c2c(C(=O)O)c(C(=O)O)c3n2CCC3)cc1`, which inhibition is on record?
A: 0.3% (inactive)

Q: With `Cc1ccc(CSc2ncn(-c3ccccc3)n2)cc1` as the molecule, how does the inhibition read?
A: -2.76% (inactive)

Q: For `CC(C)(C)c1ccc(NC(=O)CCNC(=O)c2ccco2)cc1`, which inhibition is on record?
A: 1.96% (inactive)

Q: With `Cc1cc(C)c(S(=O)(=O)Nc2ccc(Cl)cn2)c(C)c1` as the molecule, how does the inhibition read?
A: 2.9% (inactive)

Q: With `CCN(CC(=O)Nc1ccccc1OC)C(=O)CCOc1ccc(C(C)(C)C)cc1` as the molecule, how does the inhibition read?
A: -2.92% (inactive)

Q: For `O=[N+]([O-])c1cc(S(=O)(=O)N2CCCCC2)ccc1NCCN1CCOCC1`, which inhibition is on record?
A: -0.42% (inactive)

Q: For `O=C(Nc1cccc(-c2ccc(N3CCCCC3)nn2)c1)C(F)(F)F`, which inhibition is on record?
A: 5.09% (inactive)

Q: With `CCC(=O)Nc1cccc(-c2ccc(N3CCCCC3)nn2)c1` as the molecule, how does the inhibition read?
A: 2.67% (inactive)

Q: Which inhibition does the source give for `COc1cccc(C(=O)/C=C/Nc2ccc(S(=O)(=O)Nc3nc(C)cc(C)n3)cc2)c1` here?
A: 1.1% (inactive)

Q: Which inhibition does the source give for `O=C1NC[C@H](c2ccccc2)N(CCc2cc(C(F)(F)F)cc(C(F)(F)F)c2)C1=O` here?
A: 2.8% (inactive)

Q: Which inhibition does the source give for `FC(F)(F)c1cc(CCN2C(=S)NC[C@@H]2c2ccccc2)cc(C(F)(F)F)c1` here?
A: -1.12% (inactive)

Q: Which inhibition does the source give for `CN(C)S(=O)(=O)c1cccc(NC(=O)c2ccc(OC(F)(F)F)cc2)c1` here?
A: 5.44% (inactive)

Q: For `O=C(O)C1=C[C@H](c2coc3ccccc3c2=O)C[C@H](OCCCCO)O1`, which inhibition is on record?
A: -1.88% (inactive)

Q: Which inhibition does the source give for `CCOC(=O)N1CCN(C(=O)/C(=C/c2ccc(OC)cc2)NC(=O)c2ccccc2)CC1` here?
A: 1.93% (inactive)

Q: Which inhibition does the source give for `O=C(CN1CCC(C(O)(c2ccccc2)c2ccccc2)CC1)Nc1cc(Cl)ccc1Cl` here?
A: 54.5% (inactive)

Q: For `Cc1cc(Cl)ccc1NC(=O)CN1CCC(C(O)(c2ccccc2)c2ccccc2)CC1`, which inhibition is on record?
A: 46% (inactive)

Q: With `COCCCNC(=O)c1ccc(-c2csc(C)n2)cc1` as the molecule, how does the inhibition read?
A: 2.89% (inactive)

Q: With `Cc1ccc(NC(=O)CN2CCOCC2)cc1S(=O)(=O)N1CCCCC1` as the molecule, how does the inhibition read?
A: -0.79% (inactive)

Q: With `COCCN(C(=O)COC(=O)CCc1ccc(OC)cc1)c1c(N)n(Cc2ccccc2)c(=O)[nH]c1=O` as the molecule, how does the inhibition read?
A: -4.28% (inactive)

Q: Which inhibition does the source give for `CCCNC(=O)c1ccc2c(=O)n(Cc3ccco3)c(=S)[nH]c2c1` here?
A: 4.3% (inactive)

Q: Which inhibition does the source give for `Cc1ncoc1C(=O)N1CCCC(C(=O)c2ccc(-c3ccccc3)c(F)c2)C1` (configuration not stated) here?
A: 10.4% (inactive)

Q: For `COc1ccc2cc(C(=O)C3CCCN(C(=O)c4cncs4)C3)ccc2c1` (configuration not stated), which inhibition is on record?
A: 0.43% (inactive)

Q: With `Cc1ccc(NC(=O)NCc2ccncc2)cc1Cl` as the molecule, how does the inhibition read?
A: 4.38% (inactive)

Q: Which inhibition does the source give for `Cc1cc(C)c(NC(=O)CN(C)CC(=O)Nc2cccc(S(=O)(=O)N(C)c3ccccc3)c2)c(C)c1` here?
A: 1.14% (inactive)

Q: Which inhibition does the source give for `CN(CC(=O)Nc1ccccc1Cl)C(=O)CSc1ncc(C(F)(F)F)cc1Cl` here?
A: 3.84% (inactive)

Q: Which inhibition does the source give for `Cc1cc(Cl)ccc1NC(=O)COC(=O)c1cc([N+](=O)[O-])ccc1N1CCOCC1` here?
A: -0.98% (inactive)

Q: For `N#CCCn1cc(C(=O)NCc2ccccc2)c(-c2ccc3c(c2)OCCO3)n1`, which inhibition is on record?
A: -3.92% (inactive)

Q: For `CN(C)S(=O)(=O)c1ccc(C(=O)Nc2nnc(-c3ccco3)o2)cc1`, which inhibition is on record?
A: 70.1% (inactive)

Q: Which inhibition does the source give for `CCN(c1ccccc1)S(=O)(=O)c1ccc(C(=O)Nc2nnc(-c3ccco3)o2)cc1` here?
A: 12.1% (inactive)

Q: With `O=C(NCCNC(=O)c1ccc(Cl)cc1Cl)c1ccco1` as the molecule, how does the inhibition read?
A: 2.57% (inactive)

Q: For `O=C(O)c1cnn2cc(-c3[nH]ncc3[N+](=O)[O-])cnc12`, which inhibition is on record?
A: 0.22% (inactive)

Q: For `Cc1cccc(N2CC(C(=O)Nc3nccs3)CC2=O)c1C` (configuration not stated), which inhibition is on record?
A: 4.15% (inactive)

Q: With `CCOC(=O)C1(Cc2ccc(Cl)cc2)CCN(C(=O)c2cnc(C)cn2)CC1` as the molecule, how does the inhibition read?
A: -0.58% (inactive)

Q: Which inhibition does the source give for `Cn1cc(CNC(=O)C2CCC(=O)N(Cc3cccc(C(F)(F)F)c3)C2)cn1` (configuration not stated) here?
A: -6.46% (inactive)

Q: For `CSc1ccc(CNC(=O)C2CCC(=O)N(Cc3cccc(F)c3)C2)cc1` (configuration not stated), which inhibition is on record?
A: -1.72% (inactive)

Q: With `Cc1ccc2nc(NCc3ccccc3)c(C=O)c(=O)n2c1` as the molecule, how does the inhibition read?
A: 2.81% (inactive)

Q: Which inhibition does the source give for `C[C@H](NC(=O)NCc1ccc(F)cc1)C(=O)O` here?
A: -0.83% (inactive)

Q: For `COc1ccc(C(=O)n2c(N)nc3ccccc32)cc1OC`, which inhibition is on record?
A: 44.1% (inactive)

Q: For `Nc1nc2ccccc2n1C(=O)c1cccs1`, which inhibition is on record?
A: 10.2% (inactive)

Q: With `c1cc2c3c(cccc3c1)C(N1CCCCC1)=N2` as the molecule, how does the inhibition read?
A: -4.9% (inactive)

Q: With `c1cc2c3c(cccc3c1)C(N1CCOCC1)=N2` as the molecule, how does the inhibition read?
A: -3.61% (inactive)

Q: With `Cc1cc(NC(=O)CSc2cn(CCNC(=O)c3ccc(Cl)cc3)c3ccccc23)no1` as the molecule, how does the inhibition read?
A: -7.12% (inactive)

Q: Which inhibition does the source give for `O=[N+]([O-])c1ccc(-c2nc(NCC3CCCO3)c3ccccc3n2)cc1` (configuration not stated) here?
A: 2.21% (inactive)

Q: Which inhibition does the source give for `c1cncc(-c2nc(NCC3CCCO3)c3ccccc3n2)c1` (configuration not stated) here?
A: 6.22% (inactive)

Q: Which inhibition does the source give for `C=CCN1C(=O)C(CC(=O)Nc2ccc(OC)cc2)N(Cc2ccco2)C1=S` (configuration not stated) here?
A: -5.03% (inactive)

Q: Which inhibition does the source give for `O=C(O)CCNS(=O)(=O)c1ccccc1C(F)(F)F` here?
A: -11.5% (inactive)

Q: For `c1ccc(NCCCNc2ccccc2)cc1`, which inhibition is on record?
A: 2.48% (inactive)

Q: For `COc1cc(CNc2ncn[nH]2)cc(Br)c1OC`, which inhibition is on record?
A: -1.3% (inactive)

Q: Which inhibition does the source give for `Cc1ccc(Cn2ccc(=O)c(OCc3ccccc3)c2C)cc1` here?
A: -1.87% (inactive)

Q: For `Cc1c(OCc2ccccc2)c(=O)ccn1Cc1ccccc1`, which inhibition is on record?
A: 18% (inactive)

Q: With `CC1(CCc2ccccc2)NC(=O)N(CC(=O)N2CC(=O)Nc3ccccc32)C1=O` (configuration not stated) as the molecule, how does the inhibition read?
A: -6.43% (inactive)

Q: With `Cc1cc(NC(=O)Cn2cnc3sccc3c2=O)no1` as the molecule, how does the inhibition read?
A: -4.01% (inactive)

Q: For `O=C(O)c1ccccc1C(=O)N1N=C(c2ccccc2)CC1c1ccccc1O` (configuration not stated), which inhibition is on record?
A: 0.11% (inactive)

Q: Which inhibition does the source give for `C=CCSc1nnc(COc2ccc(=O)n(-c3ccccc3)n2)n1CC` here?
A: 1.1% (inactive)

Q: Which inhibition does the source give for `Cc1cc(=O)n2[nH]c(NCc3c(F)cccc3Cl)nc2n1` here?
A: 11.1% (inactive)

Q: With `CCC(=O)Nc1nc2nc(C)cc(=O)n2[nH]1` as the molecule, how does the inhibition read?
A: -0.66% (inactive)

Q: For `Cc1ccc2nc(Nc3ccc(Cl)cc3)c3nncn3c2c1`, which inhibition is on record?
A: 7.65% (inactive)

Q: With `O=C(NCCc1ccccc1)[C@@H]1CC=C[C@@H]2CCN(Cc3ccccc3)C(=O)[C@@H]21` as the molecule, how does the inhibition read?
A: 1.96% (inactive)

Q: With `COc1ccc(CN2CC[C@H]3C=CC[C@@H](C(=O)NCCc4ccccc4)[C@H]3C2=O)cc1OC` as the molecule, how does the inhibition read?
A: -2.75% (inactive)

Q: For `CCN(CC)C(=S)SCC(=O)c1ccccc1`, which inhibition is on record?
A: 3.47% (inactive)

Q: With `C=C(Cl)CSC(=S)N(CC)CC` as the molecule, how does the inhibition read?
A: 14% (inactive)

Q: With `CCOC(=O)C1CCN(C(=O)CCc2nnc3ccc(N4CCC(C)CC4)nn23)CC1` as the molecule, how does the inhibition read?
A: 1.94% (inactive)

Q: For `CCC(C)(C)NC(=O)C(C)OC(=O)c1nsc(Cl)c1Cl` (configuration not stated), which inhibition is on record?
A: -2.01% (inactive)

Q: With `O=C(N/N=C/c1ccco1)c1cc(-c2ccc3ccccc3c2)n[nH]1` as the molecule, how does the inhibition read?
A: 14.2% (inactive)

Q: Which inhibition does the source give for `Cc1ccc(-c2cc(C(=O)N/N=C/c3ccco3)[nH]n2)cc1` here?
A: -2.14% (inactive)

Q: For `CN(C)C(CNC(=O)c1coc2ccccc2c1=O)c1ccccc1` (configuration not stated), which inhibition is on record?
A: 8.82% (inactive)

Q: Which inhibition does the source give for `COC(=O)C1=C(c2ccc(OCc3ccccc3)cc2)C[C@@H]2CC[C@H]1N2C(=O)NCc1ccccc1` here?
A: -9.3% (inactive)

Q: Which inhibition does the source give for `COC(=O)C1=C(c2ccc(OCc3ccccc3)cc2)C[C@@H]2CC[C@H]1N2C(=O)NCCCc1ccccc1` here?
A: -6.15% (inactive)

Q: Which inhibition does the source give for `COc1ccc(CNC(=O)c2ccc(S(=O)(=O)NCc3ccco3)cc2)cc1` here?
A: 9.2% (inactive)

Q: For `COc1ccc2cc(Br)ccc2c1CC(=O)N(C)C`, which inhibition is on record?
A: 8.82% (inactive)

Q: Which inhibition does the source give for `CCN(CC)C(=O)Cc1c(OC)ccc2cc(Br)ccc12` here?
A: -2.55% (inactive)

Q: With `O=C(Nc1ccccc1C(F)(F)F)c1ccc2nccnc2c1` as the molecule, how does the inhibition read?
A: -5.96% (inactive)

Q: For `Brc1ccc(/C=N/Nc2nncc(-c3ccccc3)n2)o1`, which inhibition is on record?
A: -1.56% (inactive)

Q: Which inhibition does the source give for `CC(=O)c1ccc(N2CCN(C(=O)C3CCN(S(=O)(=O)Cc4ccccc4)CC3)CC2)cc1` here?
A: -3.28% (inactive)

Q: For `Cc1ccc(C(=O)Nc2cccc(C(F)(F)F)c2)cc1Nc1cnccn1`, which inhibition is on record?
A: 0.61% (inactive)

Q: Which inhibition does the source give for `Cc1ccc(C(=O)Nc2cccc(C(F)(F)F)c2)cc1NC(=O)c1[nH]cnc1C(N)=O` here?
A: 1.02% (inactive)

Q: Which inhibition does the source give for `COc1ccc(CN(Cc2ccccn2)S(=O)(=O)c2ccc(-n3cnnn3)c(OC)c2)cc1` here?
A: -8.37% (inactive)

Q: For `NS(=O)(=O)c1cccc(NC(=O)CCS(=O)(=O)c2ccc(Cl)cc2)c1`, which inhibition is on record?
A: -6.68% (inactive)

Q: Which inhibition does the source give for `COc1cccc(NC(=S)N2CCN(c3ccc([N+](=O)[O-])cc3)CC2)c1` here?
A: 0.58% (inactive)

Q: With `COc1cc(C(N)=O)cc(Br)c1OCc1ccccc1` as the molecule, how does the inhibition read?
A: -3.08% (inactive)

Q: Which inhibition does the source give for `O=C(Nc1ccccc1OCc1ccccc1)c1ccccc1Br` here?
A: 12.7% (inactive)

Q: With `Cn1c(SCc2cccc(F)c2)nnc1-c1ccncc1` as the molecule, how does the inhibition read?
A: -10.7% (inactive)
